Results filed as inconclusive are left out. Entries that show only a call come without a potency. Activity calls are given as the source filed them. The call rests on the fitted dose curve; in most records, active means well fitted curve in the direction sought with a large enough effect; inconclusive means small, poorly fitted or top-dose-only effect, or another doubt; inactive means no such curve, though single readings can be large; an effect the other way counts as inactive or inconclusive.
How the values were obtained:
[1] = qHTS of pediatric cancer cell lines to identify multiple opportunities for drug repurposing: Primary screen for NB1643 cells (AID 1347099); further: nearly all actives have a fitted effect of over 50% in size; further: potency means the concentration at half of the fitted maximal effect
Summary of the method: (§1)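 Plated cells (500-1,000 per well, growth media) were allowed to settle for 5 hours, treated with compound dilutions for 48 hours, then lysed with CellTiter-Glo for 15 min at room temperature before luminescence reading.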

[2] = qHTS of pediatric cancer cell lines to identify multiple opportunities for drug repurposing: Primary screen for LAN-5 cells (AID 1347100); further: potency means the concentration at half of the fitted maximal effect
Summary of the method: (§2)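 Cells (500-1,000/well) rested 5 h, then received compounds for 48 h; metabolically active cells were measured by CellTiter-Glo luminescence. Final concentrations spanned up to 46 µM (MIPE, 11-point) or 0.59 nM-46 µM (NPC, 8-point) in primary screens, 11-point in follow-ups.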

[3] = qHTS of pediatric cancer cell lines to identify multiple opportunities for drug repurposing: Primary screen for BT-12 cells (AID 1347101); further: nearly all actives have a fitted effect of over 25% in size; further: potency means the concentration at half of the fitted maximal effect
Summary of the method: as §2

[4] = qHTS of pediatric cancer cell lines to identify multiple opportunities for drug repurposing: Primary screen for OHS-50 cells (AID 1347103); further: nearly all actives have a fitted effect of over 40% in size; further: potency means the concentration at half of the fitted maximal effect
Summary of the method: as §2

[5] = qHTS of pediatric cancer cell lines to identify multiple opportunities for drug repurposing: Primary screen for RD cells (AID 1347104); further: nearly all actives have a fitted effect of over 55% in size; further: potency means the concentration at half of the fitted maximal effect
Summary of the method: as §1

[6] = qHTS of pediatric cancer cell lines to identify multiple opportunities for drug repurposing: Primary screen for MG 63 (6-TG R) cells (AID 1347105); further: nearly all actives have a fitted effect of over 50% in size; further: potency means the concentration at half of the fitted maximal effect
Summary of the method: as §1

[7] = qHTS of pediatric cancer cell lines to identify multiple opportunities for drug repurposing: Primary screen for Rh18 cells (AID 1347102); further: nearly all actives have a fitted effect of over 65% in size; further: potency means the concentration at half of the fitted maximal effect
Summary of the method: as §2

[8] = qHTS of pediatric cancer cell lines to identify multiple opportunities for drug repurposing: Primary screen for Rh30 cells (AID 1347107); further: series mostly up to about 46 µM; nearly all actives have a fitted effect of over 75% in size
Summary of the method: as §2

[9] = qHTS of pediatric cancer cell lines to identify multiple opportunities for drug repurposing: Primary screen for control Hh wild type fibroblast cells (AID 1347106);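 further: series mostly up to about 46 µM; a drop in luminescence marks cytotoxicity and a rise apparent proliferation; nearly all actives have a fitted effect of over 55% in size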
Summary of the method: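 Viability after 48 h compound treatment at 37C, 500-1,000 cells/well, read as ATP luminescence with CellTiter-Glo. Primary screens used 11-point (MIPE, 0.78 nM-46 µM) or 8-point (NPC, 0.59 nM-46 µM) final concentrations; follow-up screens used 11-point dilutions.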

[10] = qHTS of pediatric cancer cell lines to identify multiple opportunities for drug repurposing: Primary screen for Rh41 cells (AID 1347108); further: nearly all actives have a fitted effect of over 70% in size; further: potency means the concentration at half of the fitted maximal effect
Summary of the method: as §1

SMILES | Potency [1] | Potency [2] | Potency [3] | Potency [4] | Potency [5] | Potency [6] | Potency [7] | Potency [8] | Potency [9] | Potency [10]
CCC(=C(c1ccc(O)cc1)c1ccc(OCCNC)cc1)c1ccccc1 | 23.5 µM (active) | 26.4 µM (active) | 27.3 µM (active) | 21.7 µM (active) | 33.2 µM (active) | 23.5 µM (active) | – | – | – | –
CCc1cccc(CC)c1NC(=O)N1Cc2[nH]nc(NC(=O)c3ccc(N4CCN(C)CC4)cc3)c2C1 | inactive | 0.296 µM (active) | inactive | – | – | – | 8.33 µM (active) | inactive | – | –
CC(C)(F)C[C@H](N[C@@H](c1ccc(-c2ccc(S(C)(=O)=O)cc2)cc1)C(F)(F)F)C(=O)NC1(C#N)CC1 | inactive | inactive | inactive | – | – | inactive | – | inactive | inactive | –
Cc1ccc(NC(=O)c2ccc(CN3CCN(C)CC3)cc2)cc1Nc1nc(-c2cccnc2)cs1 | inactive | 18.7 µM (active) | 21.7 µM (active) | 21.7 µM (active) | 18.7 µM (active) | inactive | – | inactive | inactive | inactive
N#CC(=C1Nc2ccccc2S1)c1ccnc(OCc2ccc(CN3CCOCC3)cc2)n1 | 0.0526 µM (active) | 1.48 µM (active) | 0.172 µM (active) | 0.344 µM (active) | 0.662 µM (active) | 3.72 µM (active) | – | – | – | –
CC1CCN(c2cc(N3CCN(C)CC3)ccc2NC(=O)c2cc(C#N)c[nH]2)CC1 | inactive | inactive | inactive | – | – | – | inactive | inactive | inactive | –
Cc1ccc(S(=O)(=O)OCC(=O)Nc2ccc(C(=O)O)c(O)c2)cc1 | 18.7 µM (active) | 2.35 µM (active) | inactive | – | – | inactive | inactive | – | inactive | –
CSc1cccc(Nc2ncc3cc(-c4c(Cl)cccc4Cl)c(=O)n(C)c3n2)c1 | 0.209 µM (active) | 0.372 µM (active) | inactive | – | – | – | – | inactive | inactive | 0.743 µM (active)
CC[C@@H]([C@H](C)O)n1ncn(-c2ccc(N3CCN(c4ccc(OCC5CO[C@@](Cn6cncn6)(c6ccc(F)cc6F)C5)cc4)CC3)cc2)c1=O (stereo partly specified) | 23.5 µM (active) | 18.7 µM (active) | 21.7 µM (active) | 21.7 µM (active) | 20.9 µM (active) | inactive | – | – | inactive | –
Oc1cc(O)cc(C=Cc2ccc(O)c(O)c2)c1 | 20.9 µM (active) | 13.2 µM (active) | 24.3 µM (active) | 19.3 µM (active) | – | – | – | – | inactive | –
C[C@H]1[C@H](O)O[C@@H]2O[C@@]3(C)CC[C@@H]4[C@H](C)CC[C@@H]1[C@@]24OO3 | 5.9 µM (active) | 6.62 µM (active) | 1.53 µM (active) | 1.37 µM (active) | 1.87 µM (active) | 23.5 µM (active) | – | inactive | inactive | inactive
CC(C)[C@H](O)C(=O)N[C@@H](C)C(=O)N[C@@H]1C(=O)N(C)CCc2ccccc21 | 20.9 µM (active) | inactive | inactive | – | – | – | inactive | – | inactive | –
CN1[C@H]2CC[C@H]1CC(OC(=O)c1c[nH]c3ccccc13)C2 (stereo partly specified) | 23.5 µM (active) | inactive | inactive | – | inactive | – | – | inactive | inactive | –
O=c1[nH]c(=O)n([C@H]2C[C@@H](O)[C@@H](CO)O2)cc1I | inactive | inactive | – | inactive | inactive | inactive | inactive | inactive | inactive | inactive
C[C@]12C=CC(=O)C=C1CC[C@@H]1[C@@H]2[C@@H](O)C[C@@]2(C)[C@@H]1CC[C@]2(O)C(=O)CO | inactive | 23.5 µM (active) | – | inactive | inactive | inactive | inactive | inactive | inactive | –
CCc1cc(-c2n[nH]c(C)c2-c2ccc3c(c2)OCCO3)c(O)cc1O | 10.5 µM (active) | 5.9 µM (active) | – | 9.68 µM (active) | – | – | 6.62 µM (active) | inactive | inactive | –
NC1(C(=O)N[C@@H](CCO)c2ccc(Cl)cc2)CCN(c2ncnc3[nH]ccc23)CC1 | 1.87 µM (active) | 18.7 µM (active) | – | – | – | 7.43 µM (active) | 2.35 µM (active) | – | inactive | 0.743 µM (active)
COc1ccc(-c2cc3nccn3c(Nc3ncccc3C(N)=O)n2)cc1OC | 2.35 µM (active) | 1.48 µM (active) | – | 1.93 µM (active) | – | inactive | inactive | – | inactive | 2.35 µM (active)
Cc1cc(NC(=O)Nc2ccc(N(C)C)cc2)c2cc(F)cc(F)c2n1 | inactive | inactive | – | – | inactive | inactive | inactive | inactive | inactive | inactive
NC(=O)c1ncn([C@@H]2O[C@H](CO)[C@@H](O)[C@@H]2O)n1 | inactive | inactive | – | inactive | inactive | inactive | inactive | inactive | inactive | inactive
CCCCC(C=O)NC(=O)C(CC(C)C)NC(=O)OCc1ccccc1 (stereo unspecified) | 26.4 µM (active) | inactive | – | – | – | – | inactive | – | inactive | –
COc1cc(Cl)cn2c(-c3cccc(NC4CNC4)n3)cnc12 | 10.5 µM (active) | 16.6 µM (active) | – | 12.2 µM (active) | inactive | – | inactive | – | inactive | –
COc1ccc(Cn2ccc3ccc(C(=O)NO)cc32)cc1 | 14.8 µM (active) | 20.9 µM (active) | – | – | – | inactive | inactive | – | inactive | inactive
